Screening data: PubChem BioAssay, The Scripps Research Institute Molecular Screening Center
PP5 inh – PP5 phosphatase inhibitors, primary screen, biochemical, fluorescence | Serine/threonine-protein phosphatase 5 (Homo sapiens), P53041 | purified PP5c, OMFP substrate fluorescence | inhibition, % at 6.7 µM | 0.18% of 320,000 active;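 active = inhibition above the campaign's mean inhibition across all tested compounds plus 3 SD, cut at about 9.5% in these data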;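 also: 0% = DMSO only and 100% = 100 µM cantharidin control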
PAFAH1B3 inh – PAFAH1B3 enzyme inhibitors, primary screen, biochemical, fluorescence polarization, human; recombinant PAFAH1B3, FP-rhodamine probe; inhibition, % at 3.39 µM; 0.28% of 340,000 active;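 active = inhibition above the screen-wide average of all tested compounds plus 3 SD, cut at about 25% in these data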;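 also: 0% = enzyme with DMSO only and 100% = wells lacking PAFAH1B3 protein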
PAFAH2 FP inh – PAFAH2 enzyme inhibitors, primary screen, biochemical, fluorescence polarization, human. Platelet-activating factor acetylhydrolase 2, cytoplasmic (Homo sapiens), Q99487. recombinant PAFAH2, FP-rhodamine activity probe. inhibition, % at 3.39 µM. 0.99% of 340,000 active;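 active = inhibition above the mean over all tested compounds plus 3 SD, cut at about 30% in these data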;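 also: inhibitors block probe labeling of enzyme so polarization drops; 0% = enzyme with DMSO and 100% = wells lacking PAFAH2 protein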
pPAFAH inh – pPAFAH enzyme inhibitors, primary screen, biochemical, fluorescence polarization, human. recombinant pPAFAH, FP-rhodamine probe fluorescence polarization. inhibition, % at 3.39 µM. Platelet-activating factor acetylhydrolase (Homo sapiens), Q13093. 1.5% of 330,000 active;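 active = inhibition above the mean inhibition across the screen plus 3 SD, cut at about 25% in these data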;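 also: inhibitors block binding of the rhodamine activity-based probe so polarization drops; 0% = enzyme with DMSO and 100% = wells lacking pPAFAH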
PP1 counter – PP1-alpha phosphatase inhibitors, primary screen, counter-screen for PP5 inhibitor project, biochemical, fluorescence, OMFP substrate, single point. purified PP1alpha. inhibition, % at 6.7 µM. 0.9% of 320,000 active. AID 2235, 2010;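 active = inhibition above the mean inhibition of all tested compounds plus 3 SD, computed separately for each screening campaign, cut at about 15% in these data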
Target sequence (P62136 whole entry, looked up): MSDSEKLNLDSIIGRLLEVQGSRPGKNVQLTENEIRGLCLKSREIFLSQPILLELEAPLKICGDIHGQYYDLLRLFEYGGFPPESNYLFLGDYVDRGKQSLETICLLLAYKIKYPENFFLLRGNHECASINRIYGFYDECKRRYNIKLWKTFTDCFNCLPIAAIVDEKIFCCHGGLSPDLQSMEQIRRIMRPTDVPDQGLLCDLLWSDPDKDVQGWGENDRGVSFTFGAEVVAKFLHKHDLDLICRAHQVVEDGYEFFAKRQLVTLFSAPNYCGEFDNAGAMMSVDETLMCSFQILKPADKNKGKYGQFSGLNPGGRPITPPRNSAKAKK
PAFAH1B2 FP inh – PAFAH1B2 enzyme inhibitors, primary screen, biochemical, fluorescence polarization, human; Platelet-activating factor acetylhydrolase IB subunit alpha2 (Homo sapiens), P68402; recombinant PAFAH1B2, FP-rhodamine activity probe; inhibition, % at 3.39 µM; 1.2% of 340,000 active;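 active = inhibition above the mean of all tested compounds plus 3 SD, cut at about 24% in these data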;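 also: 0% = enzyme with DMSO and 100% = wells lacking PAFAH1B2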
Target sequence (P68402 whole entry, looked up): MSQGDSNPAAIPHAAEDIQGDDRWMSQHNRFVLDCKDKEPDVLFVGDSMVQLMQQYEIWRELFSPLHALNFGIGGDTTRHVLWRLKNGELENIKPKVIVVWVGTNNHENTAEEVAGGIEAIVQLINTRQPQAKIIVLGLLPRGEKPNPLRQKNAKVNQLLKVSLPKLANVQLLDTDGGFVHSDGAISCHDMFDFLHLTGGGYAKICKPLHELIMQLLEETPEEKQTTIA
pPAFAH confirm – pPAFAH (PLA2G7) enzyme inhibitors, confirmation, biochemical, fluorescence polarization, human; shares compounds with pPAFAH inh; recombinant pPAFAH, FP-Rh probe fluorescence polarization; inhibition, % at 3.39 µM; 72% of 2,300 active;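 active = mean inhibition of the triplicate above the hit cutoff set for the earlier primary screen, cut at about 25% in these data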;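 also: 0% = enzyme with DMSO and 100% = wells lacking pPAFAH enzyme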
Numbers without * were called inactive; nt = not tested or not shown. Rows were chosen to be rich in hits. Some 3.4% of all compounds tested hit in one or more screens of this group.

SMILES	PP5 inh	PAFAH1B3 inh	PAFAH2 FP inh	pPAFAH inh	PP1 counter	PAFAH1B2 FP inh	pPAFAH confirm
O=C(Oc1ccc(Oc2ccccc2)cc1)N1CCC(O)CC1	-1	1	26	94*	-2	-2	92*
COc1ccc(C(=O)CC(=O)C(=O)Nc2cc(C)ccc2C)cc1	2	10	-3	2	2	2	nt
CC(=O)c1cnc2c(-c3ccccc3)c(C)nn2c1C	3	11	-1	1	1	3	nt
O=C(/C=C/c1ccccc1)Nc1ccc(S(=O)(=O)N2CCOCC2)cc1	2	4	-7	-4	0	2	nt
C/C(=N\NC(=O)c1cc(O)ccc1O)c1cccc(NC(=O)c2cccc(Cl)c2)c1	1	11	11	38*	2	7	15
CC1=NN(c2ccccc2)C(=O)/C1=C/c1c(O)n(-c2ccc(F)cc2)[nH]c1=O	7	44*	48*	54*	11	47*	53*
CCOc1ccc(C(=O)NCCC(=O)N2CCC3(CC2)NCCc2[nH]cnc23)cc1	2	8	-2	8	-5	4	nt
CCOc1ncccc1C(=O)N(C)CC(=O)Nc1ccccc1SC	0	3	-8	1	3	3	nt
CCOC(=O)C1=C(C)NC(SCc2cc(=O)[nH][nH]2)=C(C#N)C1c1cccs1 (stereo not drawn)	-1	0	-2	47*	6	4	13
CCOC(=O)Cc1cc(=O)n2[nH]c(-c3ccc(Cl)cc3)cc2n1	3	3	19	35*	16*	5	8
Cc1cccc(N=C2NC(=O)/C(=C/C=C/c3ccco3)S2)c1C	0	9	48*	71*	6	9	66*
Cc1cc(/C=N/Nc2ccc([N+](=O)[O-])cn2)c(C)n1-c1ccc(C(=O)O)cc1	3	11	8	54*	-1	-1	18
CCOC(=O)/C(C#N)=C/Nc1ccccc1NS(=O)(=O)c1cccc(C(C)=O)c1	2	5	1	35*	-5	-2	9
N#Cc1c(SCC(=O)Nc2cccc(C(F)(F)F)c2)sc2c(O)cc(=O)[nH]c12	6	13	18	40*	10	11	11
O=C(O)c1ccc(-n2cccc2/C=N\NC(=O)c2cc3cc(Br)ccc3o2)cc1	1	12	26	48*	10	3	25*
Cc1cc(C(=O)O)ccc1-c1ccc(/C=C2\SC(=O)N(CC(=O)Nc3ccc4c(c3)OCO4)C2=O)o1	nt	5	-2	nt	nt	-5	nt
CCOC(=O)C1(Cc2ccc(OC)cc2)CCN(C(=O)Cc2cccnc2)CC1	0	-3	-1	2	-2	1	nt
Cc1ccc(C(=O)n2nc(-c3ccccc3)nc2NCc2ccco2)cc1	1	5	7	74*	2	3	1
CCCOc1ccc(/C=N/Nc2ccccc2[N+](=O)[O-])c(O)c1	3	4	-2	2	-1	2	nt
O=C(COC(=O)c1cccnc1Nc1ccccc1F)NC1CC1	1	8	-1	1	0	4	nt
CC(C)C[C@H](NC(=O)c1nc[nH]c1C(=O)N[C@@H](CC(C)C)C(=O)OCc1ccccc1)C(=O)OCc1ccccc1	4	-2	-9	7	10	-4	nt
CC1(C)Cc2ccccc2C(=NCC(=O)O)N1	3	10	-6	35*	-5	3	2
CCCOc1ccc(C(=O)O/N=C(\CC)c2ccc(C)cc2)cc1	-1	-2	-4	20	2	-4	nt
COc1ccc(C(=O)NC(=S)NNC(=O)c2ccco2)cc1	0	3	-8	-1	12	4	nt
Cc1ccc(NC(=O)COC(=O)c2ccc(-n3cccn3)cc2)cc1C	-1	-6	11	4	2	-4	nt
SMILES	PP5 inh	PAFAH1B3 inh	PAFAH2 FP inh	pPAFAH inh	PP1 counter	PAFAH1B2 FP inh	pPAFAH confirm
S=C(NN=C1CCCCCC1)Nc1ccc(Cl)cc1	-1	11	-2	1	-4	3	nt
Oc1c(Cl)cccc1C=Nc1cc(C(F)(F)F)ccc1N1CCCC1	1	13	1	21	-2	1	nt
CCC(=O)N(Cc1cc2c(C)ccc(C)c2[nH]c1=O)C1CCCCC1	-3	2	5	0	-1	-1	nt
Cc1ccc2nc(/C(C#N)=C/c3ccc(O)c(O)c3)[nH]c2c1	7	47*	27	65*	6	23	79*
CN(C)c1ccc(C=c2c3cc(O)ccc3n3c2cc(-c2ccccc2)[n+]3C)cc1	nt	8	-38	nt	nt	-10	nt
CC(OC(=O)c1ccccc1Nc1ccc(SC(F)F)cc1)C(N)=O (stereo not drawn)	-1	4	-2	35*	0	4	24
CC(C)(C)C(=O)COC(=O)c1ccc(O)cc1	-1	4	-1	-6	-1	5	nt
Cc1ccc(C(=O)O)cc1N1C(=O)c2cccc3c([N+](=O)[O-])ccc(c23)C1=O	1	41*	36*	36*	-1	15	9
Cc1ccc(N2NC(=O)/C(=C\c3cc4c(cc3[N+](=O)[O-])OCO4)C2=O)cc1C	1	7	50*	48*	13	16	15
CCOc1c(Br)cc(CNC2CCCCCCC2)cc1OC	4	4	2	-1	-13	4	nt
Cc1ccc(N=C2NC(=O)/C(=C/C=C/c3ccco3)S2)cc1	1	13	21	68*	7	0	33*
Cc1cc(SCC(=O)c2ccc(O)c(O)c2)n2nc(C)c(-c3ccccc3)c2n1	-1	13	17	72*	10	-1	88*
CC(C)=C1C(=O)NN(c2ccc(C)c(Cl)c2)C1=O	1	0	18	59*	0	10	6
O=C(c1ccccc1)C1C(c2ccccc2)C1[N+](=O)[O-] (stereo not drawn)	-2	4	0	6	1	3	nt
O=C(c1cc(S(=O)(=O)N2CCOCC2)c(Cl)cc1Cl)N1CCCCC1CO (stereo not drawn)	2	0	-5	47*	-3	0	3
